Experimental findings from PubChem BioAssay (EPA / NIEHS) are described below.

Each structure is given as a SMILES string. Active and inactive are the calls of the source. Rule for the calls: active = hit-call score of the fitted dose curve at least 0.9, where 1 is the maximum; inactive = score below 0.9.

This test in a line: BSK_3C_SRB: Viability Assessment in the BioMAP Diversity Plus: 3C Assay (AID 2283023).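 Note: fitted both ways against DMSO so a hit may be signal rise or drop.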 The following applies: primary human endothelial cells (HUVEC). Here is the method:
BSK_3C is a cell-based, multiplexed-readout assay that uses umbilical vein endothelium, a human vascular primary cell, with measurements taken at 24 hours after chemical dosing in a 96-well plate.BSK_3C_SRB is an assay component measured in the BSK_3C assay. It measures 0.1% sulforhodamine related to cell death using Sulforhodamine staining technology.Data from the assay component BSK_3C_SRB was analyzed into 1 assay endpoint. This assay endpoint, BSK_3C_SRB, was analyzed with bidirectional fitting relative to DMSO as the negative control and baseline of activity. Using a type of viability reporter, gain or loss-of-signal activity can be used to understand changes in the signaling. Furthermore, this assay endpoint can be referred to as a primary readout, because this assay has produced multiple assay endpoints where this one serves a signaling function. To generalize the intended target to other relatable targets, this assay endpoint is annotated to the cell morphology intended target family, where the subfamily is cell conformation.
The levels of cell surface (or secreted, indicated by the prefix "s") biomarker endpoints were measured by ELISA. Overt cytotoxicity to cells in confluent adherent cultures (all systems other than the BT system) was assessed by measuring total protein levels using sulforhodamine B (SRB) staining in parallel cultures at the time of biomarker measurements, indicated as SRB endpoints. For proliferation assays for adherent cell types, individual cell types are cultured at sub-confluence and relative cell numbers quantified by SRB staining at time points optimized for each system (48 h: 3C and CASM3C systems; 72 h: BT and HDF3CGF systems; 96 h: SAg system). SRB was performed by staining cells with 0.1% SRB after fixation with 10% TCA and reading wells at 560 nm.Viability and proliferation of PBMC (T cells) was quantified by Alamar Blue reduction for the SAg and BT systems. For PBMC viability (referred to as PBMC Cytotoxicity within the assay endpoint names), cells were plated (75,000/well in a 96-well plate) and then chemical samples added for 1 h before addition of activators, SEB and TSST-1 (20 ng/mL final concentration each). Cells were incubated for 90 h. Then, Alamar Blue (20 uL/well) (Invitrogen, Cat DAL1100) was added for 6 h, and the plates were read with a fluorescence microplate reader at 546/580 nm (excitation/emission). For PBMC proliferation, cells were plated and activated as above but incubated for only 16 h prior to addition of Alamar Blue. Plates were read after 6 h.
With `Cc1nc(-c2ccccn2)ncc1C(=O)Nn1cc(C)c2cc(F)ccc21`, the AC50 was 20 µM (active).

For `O=C(O)c1ccc2c(c1)nc(C(=O)NC1CCN(C3CC3)CC1)n2Cc1cc(-c2ccc(Cl)s2)on1`, the result was inactive.

Consider `c1ccc(C(O[C@@H]2CCCN(CCc3ccc4c(c3)OCO4)C2)c2ccccc2)cc1`, for which the AC50 was 25.2 µM (active).

With `OC(O)(C(F)C(O)(O)C(F)(F)F)C(F)(F)F`, the result was inactive.

`CCCCCOC(C)=O`: the result was inactive.

For `OCc1c[nH]c2ccccc12`, the AC50 was 11.5 µM (active).

Consider `OCCOCCOCCO`, for which the result was inactive.

As for `c1ccc2ncccc2c1`, the outcome was inactive.

On to `CCN(CC)C(=S)SSC(=S)N(CC)CC`, for which the AC50 was 27.8 µM (active).

Take `CC[C@H](C)C(=O)O[C@H]1C[C@H](O)C=C2C=C[C@H](C)[C@H](CC[C@@H](O)C[C@@H](O)CC(=O)O)[C@H]21`: the outcome was inactive.

For the compound `CCn1nc(C)c2c1C(=O)NCC(c1ccc(O)cc1)=N2`, the result was inactive.

Consider `CCCCOC(=O)c1ccccc1`, for which the result was inactive.

Take `O=S1(=O)CCCO1`: the result was inactive.

Take `Cc1ncc([C@@H](CCCCCCc2ccc3c(n2)NCCC3)CC(=O)O)cn1`: the result was inactive.

As to `O=C1CN(N=Cc2ccc([N+](=O)[O-])o2)C(=O)N1`, the result was inactive.

`COCc1nnc(-c2ccc[n+]([O-])c2)n1-c1c(Cl)c(Cl)cc2[nH]c(=O)c(=O)[nH]c12`: the outcome was inactive.

Turning to `CC(C)C(=O)Nc1ccc([N+](=O)[O-])c(C(F)(F)F)c1`, the result was inactive.

On to `CCCOc1ccc(S(=O)(=O)N2CCN(CC)CC2)cc1-c1nc2c(CC)n(Cc3ccccn3)nc2c(=O)[nH]1`, for which the outcome was inactive.

Consider `CC(C)CC(C)O` (stereo not given), for which the outcome was inactive.

As for `CC(C)c1nnc2ccc(-c3ocnc3-c3cc(F)ccc3F)cn12`, the AC50 is 0.61 µM (active).

In the case of `CCCCN1C(=O)[C@@H]([C@H](O)C2CCCCC2)NC(=O)C12CCN(Cc1ccc(Oc3ccc(C(=O)O)cc3)cc1)CC2`, the AC50 was 27.3 µM (active).

For `CCCCCCCCCC`, the result was inactive.

For `OC(CCl)CCl`, the result was inactive.

As for `CCCc1ccccc1`, the outcome was inactive.

`CNC(C)=O`: the result was inactive.

Consider `O=c1[nH]cnc2c1ncn2[C@H]1CC[C@@H](CO)O1`, for which the result was inactive.

As for `O=C(NO)C1(NS(=O)(=O)c2ccc(Oc3ccc(F)cc3)cc2)CCOCC1`, the result was inactive.

In the case of `OC[C@H]1O[C@@H]2O[C@H]3[C@H](O)[C@@H](O)[C@@H](O[C@H]4[C@H](O)[C@@H](O)[C@@H](O[C@H]5[C@H](O)[C@@H](O)[C@@H](O[C@H]6[C@H](O)[C@@H](O)[C@@H](O[C@H]7[C@H](O)[C@@H](O)[C@@H](O[C@H]1[C@H](O)[C@H]2O)O[C@@H]7CO)O[C@@H]6CO)O[C@@H]5CO)O[C@@H]4CO)O[C@@H]3CO`, the result was inactive.

In the case of `C=CCc1cc(S(=O)(=O)c2ccc(O)c(CC=C)c2)ccc1O`, the AC50 was 23.8 µM (active).

For `O=C(O)[C@H](O)[C@@H](O)C(=O)O`, the outcome was inactive.

Turning to `CCOc1ccc2[nH]cc(C(=O)NCc3ccccc3)c(=O)c2n1`, the result was inactive.

Turning to `CCCCCCCCCCCCCCCCOS(=O)(=O)O`, the result was inactive.

For `OCCC(F)(F)C(F)(F)C(F)(F)C(F)(F)F`, the result was inactive.

Take `OC(Cn1cncn1)(Cn1cncn1)c1ccc(F)cc1F`: the outcome was inactive.

As to `Cn1cc[nH]c1=S`, the outcome was inactive.

Regarding `NCC(F)(F)C(F)(F)C(F)(F)C(F)(F)F`, the outcome was inactive.

Turning to `O=C(O)c1cccc(C(=O)O)c1`, the result was inactive.

Turning to `CCOC(N)=O`, the outcome was inactive.

For the compound `O=S(=O)(O)CCC(F)(F)C(F)(F)C(F)(F)C(F)(F)C(F)(F)C(F)(F)F`, the result was inactive.

Regarding `Nc1ccn([C@@H]2O[C@H](CO)[C@@H](O)[C@@H]2O)c(=O)n1`, the AC50 was 7.44 µM (active).
